This excerpt belongs to a sample that is enriched for the strongest signals.
Assays:
Test in all cases: glycan array binding signal (z-score within array); higher = stronger binding
Conditions in all cases: glycan notation: IUPAC condensed, linker removed; mutation: D57L
[1] = target: Fuc(a1-2)Gal(b1-3)GlcNAc(b1-2)Man(a1-3)[Fuc(a1-2)Gal(b1-3)GlcNAc(b1-2)Man(a1-6)]Man(b1-4)GlcNAc(b1-4)GlcNAc
In short: (§1)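 Glycan array binding is given as a within-array Z-score, which can be read as non-binding when negative. The arrays, 3228 of them, came from the Consortium for Functional Glycomics database and were retained only where the protein sequence was available. Z-scores were averaged across arrays of the same protein sequence at different concentrations or buffers and across linkers.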

[2] = target: Fuc(a1-2)Gal(b1-3)GlcNAc(b1-3)Gal(b1-4)Glc
In short: as §1

[3] = target: Fuc(a1-2)Gal(b1-3)GlcNAc(b1-3)[Gal(b1-4)GlcNAc(b1-6)]Gal(b1-4)Glc
In short: as §1

[4] = target: Fuc(a1-2)Gal(b1-3)GlcNAc(b1-3)[Neu5Ac(a2-6)Gal(b1-4)GlcNAc(b1-6)]Gal(b1-4)Glc
In short: as §1

[5] = target: Fuc(a1-2)Gal(b1-4)Fuc(a1-3)]GlcNAc(b1-2)Man(a1-3)[Fuc(a1-2)Gal(b1-4)[Fuc(a1-3)]GlcNAc(b1-2)Man(a1-6)]Man(b1-4)GlcNAc(b1-4)GlcNAc
In short: as §1

[6] = target: Fuc(a1-2)Gal3S(b1-4)GlcNAc
In short: as §1

[7] = target: Fuc(a1-2)Gal6S(b1-3)GlcNAc6S
In short: as §1

[8] = target: Fuc(a1-2)[Gal(a1-3)]Gal(b1-3)GalNAc(b1-3)Gal(a1-4)Gal(b1-4)Glc
In short: as §1

[9] = target: Fuc(a1-2)[Gal(a1-3)]Gal(b1-4)GlcNAc(b1-2)Man(a1-3)[Fuc(a1-2)[Gal(a1-3)]Gal(b1-4)GlcNAc(b1-2)Man(a1-6)]Man(b1-4)GlcNAc(b1-4)[Fuc(a1-6)]GlcNAc
In short: as §1

[10] = target: Fuc(a1-2)[Gal(a1-3)]Gal(b1-4)GlcNAc(b1-6)GalNAc
In short: as §1

[11] = target: Fuc(a1-3)[Gal3S(b1-4)]GlcNAc6S
In short: as §1

Gal(a1-3)GalNAc = target: Gal(a1-3)GalNAc
In short: as §1

[12] = target: Gal(b1-3)GalNAc(b1-4)Gal(b1-4)Glc
In short: as §1

[13] = target: Gal(b1-3)GlcNAc(b1-3)Gal(b1-4)GlcNAc
In short: as §1

[14] = target: Gal(b1-3)[Fuc(a1-4)]GlcNAc(b1-2)Man(a1-3)[Gal(b1-3)[Fuc(a1-4)]GlcNAc(b1-2)Man(a1-6)]Man(b1-4)GlcNAc(b1-4)[Fuc(a1-6)]GlcNAc
In short: as §1

[15] = target: Gal(b1-4)GlcNAc(a1-6)Gal(b1-4)GlcNAc
In short: as §1

[16] = target: Gal(b1-4)GlcNAc(b1-2)Man(a1-3)[Man(a1-6)]Man(b1-4)GlcNAc(b1-4)GlcNAc
In short: as §1

[17] = target: Gal(b1-4)GlcNAc(b1-2)Man(a1-6)Man(b1-4)GlcNAc(b1-4)GlcNAc
In short: as §1

[18] = target: Gal(b1-4)GlcNAc(b1-3)Gal(b1-4)GlcNAc(b1-2)[Gal(b1-4)GlcNAc(b1-3)Gal(b1-4)GlcNAc(b1-6)]Man(a1-6)[Gal(b1-4)GlcNAc(b1-3)Gal(b1-4)GlcNAc(b1-2)Man(a1-3)]Man(b1-4)GlcNAc(b1-4)GlcNAc
In short: as §1

[19] = target: Gal(b1-4)GlcNAc(b1-3)Gal(b1-4)GlcNAc(b1-3)Gal(b1-4)GlcNAc(b1-2)Man(a1-3)[Gal(b1-4)GlcNAc(b1-3)Gal(b1-4)GlcNAc(b1-3)Gal(b1-4)GlcNAc(b1-2)Man(a1-6)]Man(b1-4)GlcNAc(b1-4)[Fuc(a1-6)]GlcNAc
In short: as §1

[20] = target: Gal(b1-4)GlcNAc(b1-3)Gal(b1-4)GlcNAc(b1-3)Gal(b1-4)GlcNAc(b1-3)Gal(b1-4)GlcNAc(b1-3)Gal(b1-4)GlcNAc(b1-2)Man(a1-3)[Gal(b1-4)GlcNAc(b1-3)Gal(b1-4)GlcNAc(b1-3)Gal(b1-4)GlcNAc(b1-3)Gal(b1-4)GlcNAc(b1-3)Gal(b1-4)GlcNAc(b1-2)Man(a1-6)]Man(b1-4)GlcNAc(b1-4)[Fuc(a1-6)]GlcNAc
In short: as §1

[21] = target: Gal(b1-4)GlcNAc(b1-3)[GlcNAc(b1-6)]Gal(b1-4)GlcNAc
In short: as §1

Gal3S(b1-3)GalNAc = target: Gal3S(b1-3)GalNAc
In short: as §1

Gal3S6S(b1-4)GlcNAc6S = target: Gal3S6S(b1-4)GlcNAc6S
In short: as §1

Gal6S(b1-4)Glc = target: Gal6S(b1-4)Glc
In short: as §1

Gal6S(b1-4)GlcNAc = target: Gal6S(b1-4)GlcNAc
In short: as §1

Glc(a1-6)Glc(a1-6)Glc = target: Glc(a1-6)Glc(a1-6)Glc
In short: as §1

[22] = target: Glc(a1-6)Glc(a1-6)Glc(a1-6)Glc
In short: as §1

[23] = target: GlcNAc(b1-2)[GlcNAc(b1-4)]Man(a1-3)[GlcNAc(b1-2)Man(a1-6)]Man(b1-4)GlcNAc(b1-4)GlcNAc
In short: as §1

B1: PNGase F (Flavobacterium meningosepticum) (protein)
chain: GIPAPADNTVNIKTFDKVKNAFGDGLSQSAEGTFTFPADVTAVKTIKMFIKNECPNKTCLEWDRYANVYVKNKTTGEWYEIGRFITPYWVGTEKLPRGLEIDVTDFKSLLSGNTELKIYTETWLAKGREYSVDFDIVYGTPDYKYSAVVPVVQYNKSSIDGVPYGKAHTLALKKNIQLPTNTEKAYLRTTISGWGHAKPYDAGSRGCAEWCFRTHTIAINNSNTFQHQLGALGCSANPINNQSPGNWTPDRAGWCPGMAVPTRIDVLNNSLIGSTFSYEYKFQNWTNNGTNGDAFYAISSFVIAKSNTPISAPVVTNLDPHHHHHH
glycan array binding signal (z-score) [1]: 3.35
glycan array binding signal (z-score) [2]: -0.517
glycan array binding signal (z-score) [3]: 0.038
glycan array binding signal (z-score) [4]: -0.604
glycan array binding signal (z-score) [5]: 7.24
glycan array binding signal (z-score) [6]: -0.942
glycan array binding signal (z-score) [7]: 4.52
glycan array binding signal (z-score) [8]: -0.247
glycan array binding signal (z-score) [9]: 1.68
glycan array binding signal (z-score) [10]: 1.12
glycan array binding signal (z-score) [11]: -0.29
glycan array binding signal (z-score) (Gal(a1-3)GalNAc): -0.507
glycan array binding signal (z-score) [12]: -0.31
glycan array binding signal (z-score) [13]: -0.079
glycan array binding signal (z-score) [14]: 4.53
glycan array binding signal (z-score) [15]: -1.25
glycan array binding signal (z-score) [16]: 2.77
glycan array binding signal (z-score) [17]: 0.974
glycan array binding signal (z-score) [18]: 3.43
glycan array binding signal (z-score) [19]: 0.367
glycan array binding signal (z-score) [20]: 0.345
glycan array binding signal (z-score) [21]: 3.02
glycan array binding signal (z-score) (Gal3S(b1-3)GalNAc): -0.275
glycan array binding signal (z-score) (Gal3S6S(b1-4)GlcNAc6S): 3.81
glycan array binding signal (z-score) (Gal6S(b1-4)Glc): 0.11
glycan array binding signal (z-score) (Gal6S(b1-4)GlcNAc): -0.941
glycan array binding signal (z-score) (Glc(a1-6)Glc(a1-6)Glc): 0.269
glycan array binding signal (z-score) [22]: 1.14
glycan array binding signal (z-score) [23]: -0.836
